Experimental data: PubChem BioAssay (NCI)
This is part of a sample that, as a whole, favours compounds with a hit. Of some 83,000 tested, about 20% had one in any assay.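 Testing used 96-well plates and a 48-hour single-concentration exposure. Example: -40 means 40% of the starting cells died.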 Calls of active or inactive are those of the source. How the source made its calls: active means growth percent below 10; inactive means the rest.

How the values were obtained:
Assay in all cases: NCI-60 one-dose screen, 48 h (100 = growth as untreated, 0 = no growth, -100 = all killed)
Details in all cases: 10 µM unless noted
[1] = test system: HCT-15 colon
[2] = test system: HT29 colon
[3] = test system: SNB-75 CNS
[4] = test system: U251 CNS
[5] = test system: PC-3 prostate
[6] = test system: SK-MEL-5 melanoma
[7] = test system: UACC-62 melanoma
[8] = test system: LOX IMVI melanoma
[9] = test system: SK-MEL-28 melanoma
[10] = test system: SNB-19 CNS

Measured: growth

COc1ccc(-c2cc(-c3cccnc3)nc3sc4c(=O)n(-c5ccc(C)cc5)cnc4c23)cc1OC
inactive: [1] 94.2% | [2] 104% | [3] 74.9% | [4] 103% | [5] 91.2% | [6] 94.2% | [7] 97.3% | [8] 97.9% | [9] 89.3%

Cc1ccc2c(c1)C(=O)c1c-2c(OCCCN(C)C)nc2ccccc12
active: [1] -17.8% | [2] -33% | [4] 4.38% | [7] -66% | [8] -71.9% | [9] -54%
inactive: [3] 38.5% | [5] 18.6% | [6] 28.5%

CN1CCN(Cc2ccc(NC(=O)c3[nH]ncc3Nc3ncnc4sccc34)cc2)CC1
active: [1] 7.97% | [3] -32.5% | [5] 6.12% | [6] -5.05% | [7] 8.83% | [8] -1.47%
inactive: [2] 17% | [4] 16.4% | [9] 17.8%

C=CCSc1nnc(-c2ccc(C(C)(C)C)cc2)n1-c1cccc(C(F)(F)F)c1
inactive: [1] 17.7% | [2] 26.3% | [3] 80.5% | [4] 32.6% | [5] 16.6% | [6] 37.4% | [7] 42.4% | [8] 47.1% | [9] 67.8%

CC(=O)CC(C)(C)c1ccc(Cl)cc1
inactive: [1] 101% | [2] 98.1% | [3] 81.9% | [4] 98.7% | [5] 93.6% | [6] 108% | [7] 101% | [8] 97.3% | [9] 115%

CN1CCN(Cc2ccc(NC(=O)c3[nH]ncc3Nc3ccnc4ccsc34)cc2)CC1
active: [8] 0.622%
inactive: [1] 66.4% | [2] 30.1% | [3] 20.5% | [4] 29.2% | [5] 34% | [6] 38.4% | [7] 64.1% | [9] 54.9%

C=C1CC[C@@H]2[C@](C)(COC(C)=O)[C@H](OC(C)=O)CC[C@@]2(C)[C@@H]1CC(NCc1ccc(F)cc1)C1=CCOC1=O (stereo not given in full)
active: [8] 9.33%
inactive: [1] 37% | [2] 21.3% | [3] 58.1% | [4] 48% | [5] 20.8% | [6] 11.8% | [7] 32.2% | [9] 77.8%

COc1ccc(Cl)cc1Nc1nc(C(F)(F)F)ccc1C(=O)N/N=C/c1cccnc1
inactive: [1] 29.1% | [2] 49.6% | [3] 67.1% | [4] 40.4% | [5] 43.7% | [6] 22.2% | [7] 50.9% | [8] 36.3% | [9] 59.9%

O=C(COc1cccc(/C=C2/Oc3ccccc3C2=O)c1)Nc1nccs1
inactive: [1] 81.7% | [2] 84.2% | [3] 84.8% | [4] 89.4% | [5] 14.6% | [6] 78.8% | [7] 82.9% | [8] 65.4% | [9] 124%

CCCCNP1(NCCCC)=NP(NCCCC)(NCCCC)=NP(NCCCC)(NCCCC)=NP(NCCCC)(NCCCC)=N1
inactive: [1] 99.3% | [2] 11.9% | [4] 11% | [7] 20.3% | [9] 37.4%
active: [3] 8.44% | [5] -6.45% | [6] -93.8% | [8] 1.62%

C/C=C/C(N)=O
inactive: [1] 96.9% | [2] 102% | [3] 90.6% | [4] 104% | [5] 93.9% | [6] 96.7% | [7] 105% | [8] 99.3% | [9] 93%

CC1=NNC(=O)C1C (stereo not given)
inactive: [1] 98.7% | [2] 109% | [3] 91.4% | [4] 105% | [5] 108% | [6] 103% | [7] 94.5% | [8] 99% | [9] 106%

CCN(CC)CC(O)CNc1c2ccc([N+](=O)[O-])cc2nc2cc(OC)c(OC)cc12 (stereo not given)
active: [2] -48.7% | [3] -94.6% | [4] -16.2% | [5] -53.4% | [6] -78.3% | [7] -77.6% | [8] -40.2% | [9] -11.9%
inactive: [1] 11.9%

CC(=O)Nc1ccc2c(c1)c(NC(C)=O)nn2C(=O)Nc1ccc(Cc2ccccc2)cc1
inactive: [1] 78.8% | [2] 89.1% | [3] 106% | [4] 69.5% | [5] 63.5% | [6] 109% | [7] 20% | [8] 53.6% | [9] 141%

O=C(Nc1ccc(CN2CCOCC2)cc1)c1[nH]ncc1Nc1ncnc2sccc12
inactive: [4] 13.8% | [5] 11% | [7] 10.1%
active: [1] 5.47% | [2] 9.37% | [3] -24.7% | [6] -16.5% | [8] -14.4% | [9] 7.07%

Nc1nc(SCc2ccccc2)c2ncn(C3CCCC3)c2n1
active: [1] -58.9% | [4] -25.9% | [8] 3.63%
inactive: [2] 114% | [3] 126% | [5] 83.2% | [6] 94% | [7] 81.4% | [9] 141%

COc1nc2c(cc1S(=O)(=O)c1ccccc1)CCc1c-2cnn1-c1ccc(Cl)cc1
inactive: [1] 93.8% | [2] 89.3% | [3] 92.3% | [4] 92.1% | [5] 88.2% | [6] 94.8% | [7] 88.7% | [8] 96.2% | [9] 88.8%

CC/C(=C(\c1ccccc1)c1ccc(OCCNC)cc1)c1ccccc1
active: [1] -94.3% | [2] -89.8% | [3] -81.7% | [4] -80.3% | [5] -67.6% | [6] -99.8% | [7] -99.1% | [8] -100% | [9] -98.5%

Cc1ccc2c(c1)n([O-])c1cc(Cl)ccc1[n+]2=O
inactive: [1] 119% | [2] 112% | [3] 91.3% | [4] 110% | [5] 93.6% | [6] 107% | [7] 89% | [8] 129% | [9] 133%

O=C(/C=C\c1cccc([N+](=O)[O-])c1)c1ccccc1
inactive: [1] 21% | [3] 77.6% | [4] 31.1% | [5] 40.7% | [6] 76.3% | [7] 71.9%
active: [2] 4.18% | [8] 3.66% | [9] 5.24%

COC1/C=C\OC2(C)Oc3c(C)c(O)c4c(O)c(c(CN(C)CCO)c(O)c4c3C2=O)NC(=O)/C(C)=C\C=C/C(C)C(O)C(C)C(O)C(C)C(OC(C)=O)C1C (stereo not given)
inactive: [1] 104% | [2] 140% | [3] 83.2% | [4] 109% | [5] 97.2% | [6] 108% | [7] 97.6% | [8] 94.9% | [9] 124%

COc1cc(-c2nc3ccccc3s2)ccc1NC(=O)COc1ccc(Cl)cc1
inactive: [1] 85.8% | [2] 34.9% | [3] 21.3% | [4] 41.9% | [5] 49.8% | [6] 73.7% | [7] 36.1% | [8] 64.7% | [9] 58.6%

Nc1cc2ccncc2c2ccccc12
inactive: [1] 75.1% | [2] 65.2% | [3] 116% | [4] 81.1% | [5] 83.1% | [6] 76.9% | [7] 60.7% | [8] 50.8% | [9] 103%

CCN(CC)c1ccc(/C=C/C2=[N+](C)c3ccccc3C2(C)C)cc1
active: [5] 5.82% | [6] -71.3%
inactive: [1] 41.1% | [2] 10.7% | [3] 26.4% | [4] 13.8% | [7] 16% | [8] 13.3% | [9] 42.9%

Cc1cc2c(cc1C)NC1=C(N2)OC(c2c3ccccc3cc3ccccc23)C1=O (stereo not given)
active: [1] 0.544% | [4] -8.89% | [6] -40.6% | [7] 3.19% | [8] -35.4%
inactive: [2] 12.5% | [3] 49.4% | [5] 28.2% | [9] 31.5%

Nc1cc(O)cc2cccnc12
inactive: [1] 110% | [2] 106% | [10] 79.4% | [4] 86.7% | [5] 78.7% | [6] 72.4% | [7] 89.5% | [8] 51.2% | [9] 112%

CCN(CC)c1ccc(CNc2cc(C)nc3ccc(OC)cc23)cc1
inactive: [1] 79.1% | [3] 65.8% | [4] 25% | [5] 28.5% | [6] 39% | [8] 24.7% | [9] 96.6%
active: [2] 9.05%

CN(C)c1ccc(/C=C(\C#N)c2nc3ccccc3s2)cc1
inactive: [1] 106% | [2] 100% | [3] 89.4% | [4] 106% | [5] 105% | [6] 98.4% | [7] 101% | [8] 113% | [9] 119%

CCCCOc1ccc(NC(=O)n2nc(NC(C)=O)c3cc(NC(C)=O)ccc32)cc1
inactive: [1] 88.9% | [2] 85.5% | [3] 114% | [4] 96.2% | [5] 76.6% | [6] 101% | [7] 91.8% | [8] 98.5% | [9] 126%
